Data on 38 sequences can be found in paper PMC4081100, “A DNA-binding-site landscape and regulatory network analysis for NAC transcription factors in Arabidopsis thaliana”.

The first test addresses T1, GST-ANAC055(1-171) (Arabidopsis thaliana, UniProt Q9LDY8 1-171).
T1 sequence: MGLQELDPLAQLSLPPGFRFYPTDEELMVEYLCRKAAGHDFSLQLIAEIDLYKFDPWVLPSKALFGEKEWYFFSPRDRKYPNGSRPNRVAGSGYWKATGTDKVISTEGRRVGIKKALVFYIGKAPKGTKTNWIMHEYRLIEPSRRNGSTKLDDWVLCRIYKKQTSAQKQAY
The experiment in a line: universal protein binding microarray (PBM); transcription factors of Arabidopsis thaliana; high values mean tight binding. As to conditions: protein: recombinant; tags: GST; chain copies: 2; dsDNA, one strand shown. The gist of the method:
(§1)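 GST-tagged proteins (NAC-domain, full-length or DNA-binding-domain) were induced in cells, with zinc acetate supplied for zinc-finger proteins, then purified on glutathione–Sepharose 4B. Each was tested in duplicate at 200 to 500 nM final on custom all-10-mer Agilent 4 × 180K arrays rendered double-stranded by primer extension. The binding value is the normalised enrichment score (E-score) across gapped and ungapped 8-mers.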
Consider GACGTCAA, for which the binding signal was 0.0759 E-score.

With AAACGTGT, the binding signal worked out at 0.33 E-score.

Consider AAGCGTAA, for which the binding signal is 0.0793 E-score.

In the case of CAACACGC, the binding signal turned out to be 0.227 E-score.

For GAACACGC, the binding signal was 0.237 E-score.

As to ACGTCACT, the binding signal came out at 0.342 E-score.

Consider ACACTCAA, for which the binding signal was 0.174 E-score.

As for CGTGCACG, the binding signal turned out to be 0.424 E-score.

In the case of ATGTCAAC, the binding signal turned out to be 0.133 E-score.

Consider GACTTTTA, for which the binding signal is 0.051 E-score.

For CAAAGTCA, the binding signal turned out to be 0.0622 E-score.

In the case of ACGTCTCC, the binding signal is 0.353 E-score.

For TGACGTAA, the binding signal was 0.364 E-score.

With AATAGCGT, the binding signal stood at 0.138 E-score.

On to AACTTGAC, for which the binding signal came out at 0.105 E-score.

For ATTCCGTG, the binding signal worked out at 0.448 E-score.

As to ACGCAATA, the binding signal came out at 0.212 E-score.

A further test has as its target T2, GST-ATAF1 NAC domain (Arabidopsis thaliana, UniProt Q39013 7-158).
T2 sequence: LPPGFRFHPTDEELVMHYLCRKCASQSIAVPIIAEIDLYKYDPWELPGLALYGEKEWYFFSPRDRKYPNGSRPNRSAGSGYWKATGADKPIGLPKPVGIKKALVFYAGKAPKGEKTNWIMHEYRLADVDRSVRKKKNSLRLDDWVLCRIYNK
Described as above. As to conditions: protein: recombinant; tags: GST; chain copies: 2; dsDNA, one strand shown. The gist of the method: as §1
In the case of ACGCAACC, the binding signal came out at 0.428 E-score.

Consider ACGGAAGC, for which the binding signal was determined as 0.289 E-score.

As for CTTGCGTC, the binding signal worked out at 0.0507 E-score.

GTCACGCA: the binding signal was found to be 0.193 E-score.

As for ATTGCGTG, the binding signal was determined as 0.355 E-score.

For the sequence AGTTTGAC, the binding signal is 0.122 E-score.

As for GTTGACTA, the binding signal is 0.103 E-score.

For ATAGCGTG, the binding signal came out at 0.128 E-score.

For CACGTTAA, the binding signal was determined as 0.219 E-score.

Turning to AGTCAAAA, the binding signal is 0.234 E-score.

As to TAGAGTAA, the binding signal is 0.0567 E-score.

Take GACGCAAA: the binding signal came to 0.0741 E-score.

With AGACACGC, the binding signal was found to be 0.165 E-score.

CTTGCGTA: the binding signal was 0.317 E-score.

With TAACGTGA, the binding signal amounted to 0.208 E-score.

On to TAAGTCAA, for which the binding signal is 0.208 E-score.

For the sequence ACGCAAGG, the binding signal was found to be 0.106 E-score.

As to GACGTCAA, the binding signal was 0.0728 E-score.

Consider AAACGTGT, for which the binding signal came to 0.339 E-score.

For the sequence TAAGGTCA, the binding signal stood at 0.094 E-score.

Consider AAGCGTAA, for which the binding signal worked out at 0.175 E-score.

Consider CAACACGC, for which the binding signal is 0.172 E-score.

For GAACACGC, the binding signal amounted to 0.19 E-score.

On to CGTCAACG, for which the binding signal turned out to be 0.0746 E-score.

In the case of ACGTCACT, the binding signal was found to be 0.354 E-score.

ACACTCAA: the binding signal worked out at 0.17 E-score.

As for CGTGCACG, the binding signal was found to be 0.304 E-score.

For ATGTCAAC, the binding signal worked out at 0.127 E-score.

Regarding GACTTTTA, the binding signal stood at 0.17 E-score.

Take ACGTCTCC: the binding signal amounted to 0.368 E-score.

As to TGACGTAA, the binding signal was 0.407 E-score.

As to AAAGTCAT, the binding signal is 0.14 E-score.

For the sequence AATAGCGT, the binding signal is 0.114 E-score.

In the case of AACTTGAC, the binding signal worked out at 0.0699 E-score.

For ATTCCGTG, the binding signal was 0.3 E-score.

On to ACGCAATA, for which the binding signal amounted to 0.166 E-score.

A further test deals with T3, GST-ANAC092(1-285) full length (Arabidopsis thaliana, UniProt Q9FKA0 1-285).
T3 sequence: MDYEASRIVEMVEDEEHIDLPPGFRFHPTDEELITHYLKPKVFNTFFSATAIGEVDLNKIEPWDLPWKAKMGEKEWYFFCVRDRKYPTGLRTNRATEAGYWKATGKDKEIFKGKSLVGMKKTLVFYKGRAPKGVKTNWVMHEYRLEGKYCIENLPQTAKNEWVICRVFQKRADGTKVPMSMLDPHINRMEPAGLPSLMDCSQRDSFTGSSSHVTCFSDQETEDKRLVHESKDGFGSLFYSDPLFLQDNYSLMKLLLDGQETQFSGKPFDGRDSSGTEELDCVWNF
The test is described as above. As to conditions: protein: recombinant; tags: GST; chain copies: 2; dsDNA, one strand shown. The gist of the method:
as §1
In the case of ACGCAACC, the binding signal turned out to be 0.492 E-score.

For the sequence ACGGAAGC, the binding signal was determined as 0.298 E-score.

CTTGCGTC: the binding signal is 0.402 E-score.

For GTCACGCA, the binding signal is 0.4 E-score.

Regarding ATTGCGTG, the binding signal worked out at 0.494 E-score.

For the sequence GTTGACTA, the binding signal amounted to 0.133 E-score.

On to ATAGCGTG, for which the binding signal was 0.47 E-score.

With GATTGACC, the binding signal came out at 0.14 E-score.

Consider CACGTTAA, for which the binding signal was 0.442 E-score.

AGTCAAAA: the binding signal stood at 0.0672 E-score.

On to TAGAGTAA, for which the binding signal amounted to 0.263 E-score.

Take GACGCAAA: the binding signal is 0.411 E-score.

On to AGACACGC, for which the binding signal amounted to 0.42 E-score.

Regarding CTTGCGTA, the binding signal was found to be 0.474 E-score.

In the case of TAACGTGA, the binding signal turned out to be 0.419 E-score.

In the case of TAAGTCAA, the binding signal turned out to be 0.158 E-score.

With ACGCAAGG, the binding signal amounted to 0.448 E-score.

For the sequence GACGTCAA, the binding signal was found to be 0.19 E-score.

Consider AAACGTGT, for which the binding signal came out at 0.435 E-score.

Take AAGCGTAA: the binding signal was 0.3 E-score.

For the sequence CAACACGC, the binding signal came out at 0.436 E-score.

For the sequence GAACACGC, the binding signal was determined as 0.427 E-score.

In the case of CGTCAACG, the binding signal was 0.159 E-score.

ACGTCACT: the binding signal is 0.406 E-score.

For the sequence ACACTCAA, the binding signal turned out to be 0.448 E-score.

On to CGTGCACG, for which the binding signal turned out to be 0.418 E-score.

For the sequence GACTTTTA, the binding signal was determined as 0.141 E-score.

With CAAAGTCA, the binding signal was 0.0505 E-score.

Consider ACGTCTCC, for which the binding signal stood at 0.33 E-score.

Consider TGACGTAA, for which the binding signal amounted to 0.441 E-score.

On to AAAGTCAT, for which the binding signal stood at 0.119 E-score.

Turning to AATAGCGT, the binding signal came to 0.412 E-score.

Regarding AACTTGAC, the binding signal was 0.088 E-score.

Consider ATTCCGTG, for which the binding signal was 0.401 E-score.

On to ACGCAATA, for which the binding signal came to 0.447 E-score.
